Screens: PubChem BioAssay, National Center for Advancing Translational Sciences (NCATS)
VP16 counter = VP16 counterscreen qHTS for inhibitors of ROR gamma transcriptional activity; AID 2546, 2010; Drosophila S2 Gal4-VP16 UAS-luciferase, luminescence, 20 h; 310,000 compounds, 3.5% hits; Potency, µM (doses to about 53.6 µM), without a hit: at the top dose activity, negative = inhibition, most hits filed as inhibitors;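 also: Gal4-VP16 expression switched on by copper sulfate through the metallothionein promoter; nearly all actives have a fitted effect of over 50% in size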
ALOX12 inh = Primary qHTS assay for inhibitors of human arachidonate 12S-lipoxygenase (ALOX12): Round 2. purified 12hLO, xylenol orange hydroperoxide absorbance. 580,000 compounds, 1.1% hits. Polyunsaturated fatty acid lipoxygenase ALOX12 (Homo sapiens), P18054. AID 1671190, 2021. Potency, µM (highest dose often 108 µM), for inactives: top-dose activity change, negative = inhibition, most hits filed as inhibitors
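Purified human 12hLO (150 nM final) in 25 mM Hepes, 0.01% Triton X-100, pH 7.0 was preincubated 15 min at room temperature with compound. Then 40 uM arachidonic acid was added, 30 min. Hydroperoxide was read by Fe-XO absorbance ratio 573/405 nm.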
DT40 TDP1 CPT = qHTS for Inhibitors of human tyrosyl-DNA phosphodiesterase 1 (TDP1): qHTS in cells in presence of CPT; chicken DT40 Tdp1-/-;hTDP1 cells + 20 nM CPT, ATP luminescence, 48 h; Potency, µM (highest dose often 46.2 µM), for inactives: top-dose activity change, negative = growth inhibition, actives largely listed as inhibitors; 420,000 compounds, 12% hits; AID 686979, 2013; also: nearly all actives have a fitted effect of over 55% in size
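Chicken DT40 Tdp1-/- cells complemented with human TDP1, 400 cells/well, exposed to compounds plus 20 nM camptothecin for at least 48 h at 37 C; viability read as ATP content by CellTiter-Glo luminescence.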
RORg inh = qHTS for inhibitors of ROR gamma transcriptional activity; AID 2551, 2010; Potency, µM (top dose mostly 53.6 µM), for inactives: top-dose activity change, negative = inhibition, usual class: inhibitors; Drosophila S2 Gal4-RORgamma UAS-luciferase reporter, 20 h; Nuclear receptor ROR-gamma (Mus musculus), P51450; 310,000 compounds, 5.4% hits; also: nearly all actives have a fitted effect of over 60% in size
Target sequence (P51450 whole entry, looked up, the tested form may be a part): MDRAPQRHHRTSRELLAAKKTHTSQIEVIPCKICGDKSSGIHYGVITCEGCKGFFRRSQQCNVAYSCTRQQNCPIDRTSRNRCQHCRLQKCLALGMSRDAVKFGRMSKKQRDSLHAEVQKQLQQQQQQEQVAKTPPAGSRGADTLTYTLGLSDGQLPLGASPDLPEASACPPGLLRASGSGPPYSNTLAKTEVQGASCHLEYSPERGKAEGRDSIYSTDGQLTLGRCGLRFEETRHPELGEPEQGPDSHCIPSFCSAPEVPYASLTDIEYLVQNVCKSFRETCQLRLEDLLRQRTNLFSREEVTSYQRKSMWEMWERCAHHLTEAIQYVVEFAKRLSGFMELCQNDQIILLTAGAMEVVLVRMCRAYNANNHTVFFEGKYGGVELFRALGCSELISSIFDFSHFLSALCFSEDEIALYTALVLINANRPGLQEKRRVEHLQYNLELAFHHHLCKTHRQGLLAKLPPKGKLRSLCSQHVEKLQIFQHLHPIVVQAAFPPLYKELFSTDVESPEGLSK
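Drosophila S2 cells stably expressing Gal4-DBD/mouse RORγ fusion under metallothionein promoter plus UAS-luciferase; compound 1 h, then 700 uM CuSO4 induction for 20 h at ambient temperature; inhibition read as reduced luminescence.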
TDP1 cell noCPT = qHTS for Inhibitors of human tyrosyl-DNA phosphodiesterase 1 (TDP1): qHTS in cells in absence of CPT. DT40 Tdp1-/- hTDP1 cells, no CPT, ATP luminescence, 48 h. Potency, µM (series often up to 46.2 µM), for inactives: at the highest dose activity change, negative = growth inhibition, hits mostly inhibitors. 420,000 compounds, 15% hits; also: nearly all actives have a fitted effect of over 55% in size
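Chicken DT40 Tdp1-/- cells complemented with human TDP1, screened without camptothecin (DMSO vehicle only), 400 cells/well. Compounds pin-transferred, cells incubated at 37 °C for at least 48 hr. Growth read as ATP-dependent luminescence (CellTiter-Glo, 30 min at RT).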
ELG1 DNA repair = qHTS screen for small molecules that inhibit ELG1-dependent DNA repair in human embryonic kidney (HEK293T) cells expressing luciferase-tagged ELG1. HEK293T ELG1-luciferase reporter, luminescence, 16 h; DNA damage induced by 5-fluorouridine. Potency, µM (doses to about 46.1 µM), without a hit: at the highest dose activity change, negative = inhibition, hits mostly inhibitors. 330,000 compounds, 2.3% hits. AID 504467, 2011; also: nearly all actives have a fitted effect of over 55% in size
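Reporter activity after DNA damage by 5-fluorouridine is monitored. Compound-treated cells incubate 16 hr at 37 °C, then ONE-Glo is added for 30 min before luminescence reading.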
* hit, by the source's call; i = inactive; ? = inconclusive; / = no result given; [ ] = remark or other dose. The list is not random: actives were taken first. Their share in the collection is about 15%. Calls follow the shape of the dose curve; as a rule, active = well fitted curve in the direction sought with a large enough effect; inconclusive = small, poorly fitted or top-dose-only effect, or another doubt; inactive = no such curve, though single readings can be large; an effect the other way counts as inactive or inconclusive. % is scaled to controls: 0 for no effect and ±100 for the full control effect; potency is read from the fitted curve at half-maximal effect.

SMILES	VP16 counter	ALOX12 inh	DT40 TDP1 CPT	RORg inh	TDP1 cell noCPT	ELG1 DNA repair
CCOc1ccc(-c2cc(C(=O)N/N=C(\C)c3cccnc3)c3ccccc3n2)c(OCC)c1	?	319%	15µM*	?	?	?
COc1ccc(-c2cn3c(C)c(C(=O)Nc4cc(NC(C)=O)ccc4OC)sc3n2)cc1	?	-4%	13µM*	13µM*	9.2µM*	13%
CN(Cc1ccc(-c2ccccc2)cc1)C(=O)c1ccccc1Cl	/	22%	/	/	/	/
CN(Cc1ccccc1)S(=O)(=O)c1ccc(Cl)c(C(=O)Nc2nnc(C3CC3)s2)c1	/	1%	/	/	/	/
Cc1cccc(NC(=O)Cn2ncc3c4ccccc4n(Cc4ccccc4)c3c2=O)c1C	/	-10%	?	/	23µM*	/
COc1cccc(CNC(=O)c2ccc(CS(=O)Cc3ccc(C)cc3)o2)c1 (stereo not drawn)	-2%	2%	-23%	10%	?	?
CCCCOc1ccc(CN(CCO)CCO)cc1[N+](=O)[O-]	-7%	-24%	18µM*	26%	-2%	?
CC1=C(C(=O)OC(C)C)C(c2ccccc2)NC(=O)N1 (stereo not drawn)	/	44%	/	/	/	/
CCn1c(=O)c2c(nc3n2CC(C)CN3CCc2ccccc2)n(C)c1=O (stereo not drawn)	14%	-28%	21µM*	2%	?	?
COC(CNC(=O)c1ccc(COc2cccc3c2OC(C)(C)C3)cc1)OC	/	-1%	/	/	/	/
COc1cc(OC)cc(C(=O)NC2CC3CCC2C3)c1 (stereo not drawn)	/	-3%	/	/	/	/
CSc1ccc(/C=C/C(=O)c2ccc(NC(=O)c3cccc(C)c3)cc2)cc1	/	17%	/	/	/	/
CCc1ncc(C(=O)N2CCN(c3ccc(Cl)c(Cl)c3)CC2)cn1	/	-5%	/	/	/	/
CNC(=O)COc1ccc2oc3c(c2c1)CCCC3	10%	-2%	8%	26%	-7%	?
CCC(C)Nc1nc(-c2cccc(OC)c2O)nc2ccccc12 (stereo not drawn)	-14%	?	?	16%	?	18%
COc1cccc(C(=O)NCCSc2c(-c3ccc(F)cc3)[nH]c3ccccc23)c1OC	/	-14%	16µM*	/	13µM*	/
CC(C)C(=O)c1cc2c(cc1NC(=O)Nc1cccc3ccccc13)OCCO2	-1%	/	/	-2%	/	23µM*
O=C(NCCCN1CCN(c2ccc(F)cc2)CC1)c1cc2c(Cl)nc3ccccc3c2s1	/	-3%	7.3µM*	/	4.6µM*	/
Cn1c(=O)c2c(nc(SCC(=O)c3cccs3)n2Cc2ccc(F)cc2)n(C)c1=O	11%	2%	21µM*	14%	12µM*	?
O=C(C=Cc1cccc(O)c1)c1ccccc1O	/	?	?	/	15µM*	/
CC(C)NC1CCC(Nc2ccnc3cc(Cl)ccc23)CC1 (stereo not drawn)	/	?	6.5µM*	/	9.2µM*	/
Cc1cc(S(=O)(=O)NCc2ccccc2)ccc1OCC(=O)NCc1ccccn1	-19%	49%	-10%	14%	-25%	-4%
CCCCc1cc(=O)oc2cc(OC(C)C(=O)NCc3cccnc3)c(Cl)cc12 (stereo not drawn)	/	2%	/	/	/	/
O=S1(=O)NC2(CCCN(Cc3ccc(F)cc3)C2)COc2ccccc21 (stereo not drawn)	/	1%[6.33 µM]	/	/	/	/
Cc1cccc(Nc2nc(N)nc(CCl)n2)c1	10µM*	38%	13µM*	?	21µM*	?
SMILES	VP16 counter	ALOX12 inh	DT40 TDP1 CPT	RORg inh	TDP1 cell noCPT	ELG1 DNA repair
COc1ccc(NC(=O)c2c(C(=O)Nc3ccccc3)sc3nc(C)cc(=O)n23)cc1	/	-24%	-18%	/	-7%	/
O=C(CSCc1cnn(-c2ccccc2)c1-n1cccc1)Nc1ccc(F)cc1F	/	-5%	?	/	18µM*	/
C[C@H](CO)N1C[C@H](C)[C@@H](CN(C)C)Oc2c(NC(=O)CCCCCC(=O)Nc3ccccc3N)cccc2C1=O	/	7%	18µM*	/	?	-8%
O=C(NCc1cccnc1)C1CCN(S(=O)(=O)c2cc(Cl)ccc2Cl)CC1	-14%	-12%	7.3µM*	37%	?	?
Oc1ccc(Nc2nc(N3CCCC3)c3ccccc3n2)cc1	?	?	26µM*	-2%	21µM*	8%
CCOC(=O)C1CN(S(=O)(=O)c2ccc(OC)cc2)c2ccccc2O1 (stereo not drawn)	-11%	1%	6%	6%	-18%	-7%
COc1ccc(N2C(=O)C(CC(=O)Nc3ccc(F)cc3)N(CCC3=CCCCC3)C2=O)cc1 (stereo not drawn)	/	?	?	/	16µM*	/
Cc1ccc(/C=C/c2ccc(=O)n(Cc3ccc(F)cc3)n2)cc1	-3%	?	?	21%	?	1%
Cc1ccc(-n2ncc(C(=O)N3CCN(c4cc(Cl)ccc4C)CC3)c2C2CCN(C(=O)OC(C)(C)C)CC2)cc1	/	-7%	?	/	-24%	/
CC(=O)Nc1ccccc1-c1nc2ccccc2n(C(C)C(=O)Nc2cccc(C)c2C)c1=O (stereo not drawn)	/	2%	21µM*	/	?	/
O=C(Nc1cccc(-c2nnc3n2CCCC3)c1)c1ccsc1	/	6%	/	/	/	/
C/C(=N\NC(=O)c1cc2ccccc2cc1O)c1ccccn1	0.13µM*	1%	1.2µM*	0.2µM*	1.3µM*	?
CCOc1cc(C#N)c(NC(=O)c2ccc(Cl)cc2)cc1OCC	/	30%	/	/	/	/
CCCCn1cnc2c(c(-c3ccccc3)c(-c3ccccc3)n2Cc2ccco2)c1=N	-22%	?	-3%	-42%	-16%	?
Cc1cccc(C)c1OCC(O)CN1CCC(CN2C(=O)c3cccc4cccc(c34)C2=O)CC1 (stereo not drawn)	2%	?	12µM*	15%	8.2µM*	23µM*
COCCCNc1oc(-c2cccs2)nc1C#N	/	-17%	/	/	/	/
C=C(C)CNC(=S)N/N=C/c1ccco1	3.2µM*	7%	18µM*	0.56µM*	5.2µM*	1%
O=C(CCc1ccccc1)NNC(=S)NCCc1ccccc1	?	i	?	7.9µM*	3%	7%
COc1ccc2[nH]cc(CCNc3ncnc4ccc(-c5cccnc5)cc34)c2c1	0%	-7%	15µM*	?	23µM*	/
COc1ccc(CCN2C(=O)c3ccccc3C2c2nnnn2-c2ccc3c(c2)OCCO3)cc1OC (stereo not drawn)	/	-15%	-18%	/	?	/
O=C(NCCC12CC3CC(CC(C3)C1)C2)c1ccc(Cl)cc1	/	-33%	/	/	/	/
